Experimental data taken from PubChem BioAssay (Tox21).
Results filed as inconclusive are left out. Calls of active or inactive are those of the source. Unless noted, calls follow the shape of the dose curve; as a rule, active = well fitted curve in the direction sought with a large enough effect in the repeat runs; inconclusive = weak or mixed curves; inactive = no such curve, though single readings can be large; an effect the other way counts as inactive or inconclusive.

Experiments:
[1] = biological target: Aryl hydrocarbon receptor (Homo sapiens) (UniProt P35869); experiment: qHTS assay to identify small molecule that activate the aryl hydrocarbon receptor (AhR) signaling pathway (AID 743085);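 also: HG2L7.5c1 human HepG2 liver cells with stably integrated DRE-driven firefly reporter; series mostly up to about 70 µM; nearly all actives have a fitted effect of over 15% in size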
Summary of the method: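 24 h compound exposure, 37C, HepG2-derived HG2L7.5c1 cells with DRE-responsive luciferase. Readouts: fluorescence viability, then luminescence at room temperature after 30 min.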

[2] = qHTS assay to identify small molecule that activate the aryl hydrocarbon receptor (AhR) signaling pathway - cell viability counter screen (AID 743086);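 also: HepG2 liver cells carrying the AhR DRE luciferase reporter; series mostly up to about 70 µM; nearly all actives have a fitted effect of over 45% in size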
Summary of the method: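 HepG2-AhR-luc (HG2L7.5c1) cells, 4000/well, treated 24 h at 37 C with compound; viability measured as CellTiter-Fluor fluorescence after 30 min in the same wells as the luciferase read.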

[3] = biological target: Peroxisome proliferator-activated receptor gamma (Homo sapiens) (UniProt P37231); experiment: qHTS assay to identify small molecule agonists of the peroxisome proliferator-activated receptor gamma (PPARg) signaling pathway (AID 743094; active = well fitted activation curve with a large enough effect in the signal ratio in the repeat runs, not every such curve was filed as active; the % refers to the signal ratio)
Summary of the method: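 HEK293H PPARg-bla cells, 5 h settle at 37C/5% CO2; compound (DMSO) 17 h, 37C; B/G FRET substrate 1 h RT; fluorescence intensity read-out. qHTS format.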

[4] = biological target: Peroxisome proliferator-activated receptor gamma (Homo sapiens) (UniProt P37231); experiment: qHTS assay to identify small molecule antagonists of the peroxisome proliferator-activated receptor gamma (PPARg) signaling pathway (AID 743191; calls by dose curve; also: series mostly up to about 63 µM; nearly all actives have a fitted effect of over 30% in size)
Summary of the method: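 GeneBLAzer PPARg UAS-bla HEK293H cells, 5 h post-plating, exposed to compounds 17 h at 37C. LiveBLAzer B/G FRET substrate added for 1 h at room temperature; beta-lactamase reporter read by fluorescence intensity.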

[5] = qHTS assay for small molecule agonists of the antioxidant response element (ARE) signaling pathway (AID 743202; active = well fitted activation curve with a large enough effect in the signal ratio in the repeat runs, not every such curve was filed as active; the % refers to the signal ratio)
Summary of the method: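 HepG2 ARE-bla reporter line, 2,000 cells/well; 5 h preincubation 37 C/5% CO2; compound (DMSO) 16 h 37 C; B/G FRET substrate 2 h RT; fluorescence intensity.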

[6] = qHTS assay for small molecule agonists of the antioxidant response element (ARE) signaling pathway - cell viability counter screen (AID 743203; calls by dose curve; also: nearly all actives have a fitted effect of over 55% in size)
Summary of the method: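 Luminescence read-out (CellTiter-Glo, 30 min at room temperature) measured cell viability in the same wells as the ARE beta-lactamase reporter. HepG2 ARE-bla cells were treated with compounds for 16 hrs at 37C/5% CO2.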

[7] = qHTS assay for small molecule activators of the heat shock response signaling pathway - cell viability counter screen (AID 743209); also: nearly all actives have a fitted effect of over 50% in size
Summary of the method: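 HSE-bla HeLa; 1500 cells/well; overnight 37 C, 5% CO2; compound 5 h 37 C; LiveBLAzer B/G substrate 2.5 h RT; CellTiter-Glo 30 min RT; luminescence.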

[8] = qHTS assay for small molecule activators of the heat shock response signaling pathway (AID 743210; active = well fitted activation curve with a large enough effect in the signal ratio in the repeat runs, with a control signal flat, not every such curve was filed as active; the % refers to the signal ratio;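 also: HeLa cells with beta-lactamase reporter driven by heat shock elements; series mostly up to about 63 µM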)
Summary of the method: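 Beta-lactamase reporter read-out: FRET substrate fluorescence after 2.5 h at RT, following 5 h compound treatment at 37 C of HeLa cells carrying HSE-driven bla reporter; quantitative HTS format.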

[9] = biological target: Peroxisome proliferator-activated receptor delta (Homo sapiens) (UniProt Q03181); experiment: qHTS assay to identify small molecule agonists of the peroxisome proliferator-activated receptor delta (PPARd) signaling pathway (AID 743212; calls by dose curve)
Summary of the method: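 Read-out: beta-lactamase FRET fluorescence after 2 h room-temperature incubation with LiveBLAzer B/G substrate. Cells were HEK293H carrying a UAS-bla reporter for PPARd, treated at 37 C with DMSO-dissolved compounds.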

[10] = qHTS assay to identify small molecule antagonists of the peroxisome proliferator-activated receptor delta (PPARd) signaling pathway - cell viability counter screen (AID 743213); also: nearly all actives have a fitted effect of over 50% in size
Summary of the method: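 PPARd-bla HEK293H cells (3000/well) got compound plus 300 nM L165041 agonist for 17 h at 37 C. Viability in the same wells came from CellTiter-Glo luminescence after 30 min at room temperature.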

[11] = biological target: Peroxisome proliferator-activated receptor delta (Homo sapiens) (UniProt Q03181); experiment: qHTS assay to identify small molecule antagonists of the peroxisome proliferator-activated receptor delta (PPARd) signaling pathway (AID 743215; active = well fitted inhibition curve with a large enough effect in the signal ratio in the repeat runs, not every such curve was filed as active; the % refers to the signal ratio;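 also: cells stimulated with agonist L165041 at 300 nM final during compound exposure; series mostly up to about 62 µM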)
Summary of the method: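 HEK293H GeneBLAzer PPARd UAS-bla reporter cells; cpd + L165041 300 nM final, 17 h 37 C; LiveBLAzer B/G FRET substrate 2 h RT; fluorescence intensity read-out. Antagonist mode.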

[12] = qHTS assay to identify small molecule agonists of the farnesoid-X-receptor (FXR) signaling pathway - cell viability counter screen (AID 743218); also: nearly all actives have a fitted effect of over 45% in size
Summary of the method: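 Luminescence from CellTiter-Glo, read after 30 min at RT, reports viability of GeneBLAzer FXR-UAS-bla HEK 293T cells treated 16 h with compounds in the wells used for the beta-lactamase reporter.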

[13] = qHTS assay to identify small molecule antagonists of the farnesoid-X-receptor (FXR) signaling pathway - cell viability counter screen (AID 743221; active = well fitted cell-killing curve with a large enough effect in the repeat runs, not every such curve was filed as active; also: nearly all actives have a fitted effect of over 50% in size)
Summary of the method: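 In GeneBLAzer FXR-UAS-bla HEK 293T cells stimulated with 50 uM chenodeoxycholic acid (final), compounds acted for 16 h at 37 C. Viability was assessed afterwards by CellTiter-Glo luminescence.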

[14] = biological target: Vitamin D3 receptor (Homo sapiens) (UniProt P11473); experiment: qHTS assay to identify small molecule agonists of the vitamin D receptor (VDR) signaling pathway (AID 743222; calls by dose curve)
Summary of the method: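 Beta-lactamase reporter readout (LiveBLAzer B/G FRET, 2 h RT) in VDR-bla cells after 16 h compound treatment at 37C, 5% CO2; cells pre-incubated 4 h before pin transfer of DMSO solutions.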

[15] = biological target: Vitamin D3 receptor (Homo sapiens) (UniProt P11473); experiment: qHTS assay to identify small molecule antagonists of the vitamin D receptor (VDR) signaling pathway (AID 743223; active = well fitted inhibition curve with a large enough effect in the signal ratio in the repeat runs, not every such curve was filed as active; the % refers to the signal ratio)
Summary of the method: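 Agonist 1alpha,25-dihydroxyvitamin D3 (3 nM in well) was added with each compound to VDR-bla cells preincubated 4 h. Cells stood 16 h at 37C, then FRET substrate 2 h at room temperature; fluorescence intensity recorded.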

[16] = qHTS assay to identify small molecule agonists of the vitamin D receptor (VDR) signaling pathway - cell viability counter screen (AID 743224); also: series mostly up to about 63 µM; nearly all actives have a fitted effect of over 50% in size
Summary of the method: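 Cytotoxicity counter screen: VDR-bla cells, 16 h compound exposure at 37C, 5% CO2; CellTiter-Glo luminescence, 30 min RT, same wells as bla read.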

[17] = qHTS assay to identify small molecule agonists of the peroxisome proliferator-activated receptor delta (PPARd) signaling pathway - cell viability counter screen (AID 743211); also: nearly all actives have a fitted effect of over 55% in size
Summary of the method: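 Luminescent ATP viability assay (CellTiter-Glo, 30 min RT) in UAS-bla HEK293H cells carrying the PPAR delta reporter construct, 3000 cells/well, after a 17 h compound treatment at 37 C.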

[18] = qHTS assay to identify small molecule antagonists of the peroxisome proliferator-activated receptor gamma (PPARg) signaling pathway - cell viability counter screen (AID 743194); also: nearly all actives have a fitted effect of over 55% in size
Summary of the method: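 Cytotoxicity counter screen in PPARg-bla HEK293H cells, same wells as reporter assay. Compounds plus 50 nM rosiglitazone (final) for 17 h at 37 C, then viability read by CellTiter-Glo luminescence.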

[19] = biological target: Bile acid receptor (Homo sapiens) (UniProt Q96RI1); experiment: qHTS assay to identify small molecule antagonists of the farnesoid-X-receptor (FXR) signaling pathway (AID 743217; active = well fitted inhibition curve with a large enough effect in the signal ratio in the repeat runs, not every such curve was filed as active; the % refers to the signal ratio)
Summary of the method: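 Read-out: beta-lactamase FRET fluorescence (LiveBLAzer B/G substrate, 2 h, room temperature) in GeneBLAzer FXR-UAS-bla HEK 293T cells. Compounds were co-dosed with 50 uM chenodeoxycholic acid (final) and incubated 16 h at 37 °C.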

[20] = biological target: Bile acid receptor (Homo sapiens) (UniProt Q96RI1); experiment: qHTS assay to identify small molecule agonists of the farnesoid-X-receptor (FXR) signaling pathway (AID 743220; active = well fitted activation curve with a large enough effect in the signal ratio in the repeat runs, not every such curve was filed as active; the % refers to the signal ratio)
Summary of the method: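 FXR-UAS-bla HEK 293T cells carrying a UAS-driven beta-lactamase reporter were plated for 5 h at 37C/5% CO2, then exposed to DMSO-dissolved Tox21 10K compounds for 16 h at 37C. A LiveBLAzer B/G FRET substrate was loaded for 2 h at room temperature before fluorescence reading.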

Measured: Potency

Peroxisome proliferator-activated receptor gamma (Homo sapiens), sequence (P37231 whole entry, looked up): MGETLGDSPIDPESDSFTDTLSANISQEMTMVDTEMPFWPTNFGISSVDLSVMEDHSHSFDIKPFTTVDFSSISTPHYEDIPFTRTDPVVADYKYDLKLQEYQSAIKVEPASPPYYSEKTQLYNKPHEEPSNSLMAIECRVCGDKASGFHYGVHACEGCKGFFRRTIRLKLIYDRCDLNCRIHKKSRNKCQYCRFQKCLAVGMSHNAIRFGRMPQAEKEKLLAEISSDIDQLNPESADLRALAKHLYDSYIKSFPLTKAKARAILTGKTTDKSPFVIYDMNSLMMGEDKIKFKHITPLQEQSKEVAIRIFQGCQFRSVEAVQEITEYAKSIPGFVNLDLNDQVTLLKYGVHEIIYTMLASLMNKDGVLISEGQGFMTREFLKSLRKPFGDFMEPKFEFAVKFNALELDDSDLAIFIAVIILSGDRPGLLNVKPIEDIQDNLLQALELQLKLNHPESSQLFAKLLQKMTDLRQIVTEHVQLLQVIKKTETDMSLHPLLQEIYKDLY
Bile acid receptor (Homo sapiens), sequence (Q96RI1 whole entry, looked up): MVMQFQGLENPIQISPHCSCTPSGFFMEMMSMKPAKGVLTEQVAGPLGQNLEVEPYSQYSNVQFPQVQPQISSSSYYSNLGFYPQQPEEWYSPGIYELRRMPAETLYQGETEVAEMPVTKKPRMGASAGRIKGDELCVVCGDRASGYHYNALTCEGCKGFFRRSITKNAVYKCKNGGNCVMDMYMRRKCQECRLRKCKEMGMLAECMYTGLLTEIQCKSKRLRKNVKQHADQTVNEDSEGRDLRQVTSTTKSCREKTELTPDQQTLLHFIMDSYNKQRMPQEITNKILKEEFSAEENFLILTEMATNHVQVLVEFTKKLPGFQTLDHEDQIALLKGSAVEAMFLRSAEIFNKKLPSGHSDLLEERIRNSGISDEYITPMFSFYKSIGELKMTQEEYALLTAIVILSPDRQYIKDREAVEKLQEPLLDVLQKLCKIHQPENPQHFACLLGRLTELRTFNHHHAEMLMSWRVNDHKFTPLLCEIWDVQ
Peroxisome proliferator-activated receptor delta (Homo sapiens), sequence (Q03181 whole entry, looked up): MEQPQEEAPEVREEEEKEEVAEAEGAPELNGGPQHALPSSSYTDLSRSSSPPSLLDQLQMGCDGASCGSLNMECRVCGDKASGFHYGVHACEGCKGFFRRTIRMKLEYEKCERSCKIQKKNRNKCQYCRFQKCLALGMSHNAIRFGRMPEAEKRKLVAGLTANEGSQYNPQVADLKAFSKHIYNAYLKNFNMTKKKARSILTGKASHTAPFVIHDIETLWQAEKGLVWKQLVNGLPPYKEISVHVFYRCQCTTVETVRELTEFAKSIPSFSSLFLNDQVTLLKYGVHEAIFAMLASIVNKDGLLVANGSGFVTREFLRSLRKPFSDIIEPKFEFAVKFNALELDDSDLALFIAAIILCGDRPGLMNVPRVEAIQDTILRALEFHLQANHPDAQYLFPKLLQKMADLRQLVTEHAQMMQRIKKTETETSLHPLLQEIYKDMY
Vitamin D3 receptor (Homo sapiens), sequence (P11473 whole entry, looked up): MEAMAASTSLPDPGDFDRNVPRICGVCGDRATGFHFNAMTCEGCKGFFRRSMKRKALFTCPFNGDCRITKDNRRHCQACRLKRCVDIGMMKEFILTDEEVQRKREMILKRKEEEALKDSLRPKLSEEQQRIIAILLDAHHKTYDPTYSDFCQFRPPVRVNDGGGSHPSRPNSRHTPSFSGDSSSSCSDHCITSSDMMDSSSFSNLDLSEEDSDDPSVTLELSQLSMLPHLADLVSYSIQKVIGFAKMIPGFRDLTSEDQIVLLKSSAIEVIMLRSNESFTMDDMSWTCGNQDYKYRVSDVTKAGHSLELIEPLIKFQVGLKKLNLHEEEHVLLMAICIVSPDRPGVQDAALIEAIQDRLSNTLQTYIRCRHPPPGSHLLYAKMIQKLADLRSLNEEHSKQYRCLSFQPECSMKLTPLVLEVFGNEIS
Aryl hydrocarbon receptor (Homo sapiens), sequence (P35869 whole entry, looked up): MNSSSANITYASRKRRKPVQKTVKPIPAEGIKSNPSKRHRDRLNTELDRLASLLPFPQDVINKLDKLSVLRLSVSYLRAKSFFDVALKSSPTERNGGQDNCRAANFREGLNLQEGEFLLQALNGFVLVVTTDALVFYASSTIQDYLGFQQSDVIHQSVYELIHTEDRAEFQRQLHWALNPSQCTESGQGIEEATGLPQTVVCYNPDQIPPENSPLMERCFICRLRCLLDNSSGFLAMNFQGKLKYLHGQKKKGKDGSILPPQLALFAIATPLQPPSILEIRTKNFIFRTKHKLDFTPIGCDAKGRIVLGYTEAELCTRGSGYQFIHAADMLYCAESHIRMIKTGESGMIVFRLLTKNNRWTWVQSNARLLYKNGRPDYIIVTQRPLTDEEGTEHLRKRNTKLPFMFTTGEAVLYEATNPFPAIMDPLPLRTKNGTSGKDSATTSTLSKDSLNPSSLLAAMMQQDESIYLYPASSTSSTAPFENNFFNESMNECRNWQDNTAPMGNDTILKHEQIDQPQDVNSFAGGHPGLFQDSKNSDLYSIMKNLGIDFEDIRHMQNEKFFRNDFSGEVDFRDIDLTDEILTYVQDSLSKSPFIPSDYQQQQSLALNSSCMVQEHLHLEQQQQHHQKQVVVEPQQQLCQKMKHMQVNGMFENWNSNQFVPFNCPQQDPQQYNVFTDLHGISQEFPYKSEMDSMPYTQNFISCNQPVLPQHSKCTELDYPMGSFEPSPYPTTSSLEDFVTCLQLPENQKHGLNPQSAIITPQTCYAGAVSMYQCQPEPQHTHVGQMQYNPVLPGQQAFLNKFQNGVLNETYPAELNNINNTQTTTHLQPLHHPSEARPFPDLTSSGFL

Cc1cc(C)c(N)c(Cl)c1
not listed: [17] | [18] | [19] | [20]
inactive: all other assays above

CC(O)C(CO)C(C)O (centres undefined)
not listed: [13] | [14] | [15] | [18] | [19] | [20]
inactive: all other assays above

CCC(=O)OCCOc1ccccc1
not listed: [5] | [7] | [9] | [11] | [19] | [20]
inactive: all other assays above

BrCCOc1ccccc1
not listed: [7] | [8]
inactive: all other assays above

C=CCCCCCCCCCCCCCC
not listed: [5] | [15] | [19] | [20]
inactive: all other assays above

CCc1ncc(C)[nH]1
not listed: [4] | [13] | [19]
inactive: all other assays above

CCCCCCCCCCCCCCBr
not listed: [8] | [9] | [11] | [14] | [18]
inactive: all other assays above

NC(=O)CC[C@@H](N)C(=O)O
not listed: [5] | [6] | [14] | [19] | [20]
inactive: all other assays above

COC(=O)N/N=C/c1c[n+]([O-])c2ccccc2[n+]1[O-]
not listed: [5] | [7] | [8] | [12] | [14] | [15]
inactive: all other assays above
